In PubChem BioAssay:
For some of these results: Entries with a potency or affinity are not part of this list. Active and inactive are the calls of the source.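 How the source made its calls, unless noted: active means primary screen activator hit with a dose response curve and TRPC4 channel activation at any tested dose; inactive means no activation, no dose response, or not a primary hit.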

How the values were obtained:
[1] = system: TRPC4 beta (transient receptor potential cation channel C4), mouse; test: activators of mouse TRPC4 channel, confirmation, cell-based, Fluo4 calcium, HEK293 TRPC4beta/mu-opioid, duplicates, 10 µM (AID 2426;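 active means fluorescence ratio normalized to control raised more than 50% in primary screen plus both repeat runs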); details: Fluo4 calcium fluorescence, at 10 µM; active compounds read high
[2] = system: transient receptor potential cation channel C4 beta (TRPC4), mouse; test: activators of mouse TRPC4 channel, confirmation, cell-based, second round, Fluo4, HEK293 TRPC4beta/mu-opioid, 1 µM (AID 2461;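 active means primary screen active and over 50% activation in each of two duplicate runs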); details: Fluo4 calcium fluorescence, at 1 µM; active compounds read high
[3] = system: TRPC4 (transient receptor potential cation channel C4 beta), mouse; test: positive allosteric modulators of mouse TRPC4, confirmation, cell-based, second round, Fluo-4, HEK293 TRPC4beta/mu-opioid, 1 µM (AID 2554;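 active means primary screen hit whose fluorescence ratio, in both repeats, exceeds the weak agonist control mean by 3 SD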); details: DAMGO EC20, Fluo-4 calcium flux, at 1 µM; active compounds read high
[4] = system: TRPC4 beta (transient receptor potential cation channel C4), mouse; test: positive allosteric modulators of mouse TRPC4, confirmation, cell-based, Fluo-4, HEK293 TRPC4beta/mu-opioid (AID 2555;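 active means primary screen hit whose calcium fluorescence ratio, in both repeats, exceeds the weak agonist control mean by 3 SD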); details: DAMGO EC20, Fluo-4 calcium flux, at 10 µM; active compounds read high
[5] = target: Short transient receptor potential channel 4 (Mus musculus) (UniProt Q9QUQ5); test: inhibitors of mouse TRPC4 channel, confirmation, cell-based, Fluo4, HEK293 TRPC4beta/mu-opioid (AID 2636;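 active means calcium signal cut by more than 3 SD below the full-agonist control yet still positive, in both repeats and the earlier primary screen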); details: DAMGO, Fluo4 calcium flux, at 10 µM; active compounds read high
[6] = target: Short transient receptor potential channel 4 (Mus musculus) (UniProt Q9QUQ5); test: inhibitors of mouse TRPC4 channel, confirmation, cell-based, second round, Fluo4, HEK293 TRPC4beta/mu-opioid, 1 µM (AID 2637;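 active means calcium signal ratio cut to more than 3 SD under the fully stimulated control mean yet still positive, in both repeats and the primary screen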;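 on inhibition: percent of integrated ratio relative to wells lacking test compound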); details: Fluo4 calcium flux, DAMGO, at 1 µM; active compounds read high
[7] = target: Short transient receptor potential channel 4 (Mus musculus) (UniProt Q9QUQ5); test: mouse TRPC4 channel activators, dose response, cell-based, HEK293 TRPC4/mu-opioid, Fluo-4 calcium (AID 434937)
[8] = target: Short transient receptor potential channel 4 (Mus musculus) (UniProt Q9QUQ5); test: TRPC4 positive allosteric modulators, dose response, cell-based, HEK293 TRPC4/mu-opioid, Fluo-4 calcium, EC20 DAMGO (AID 434941;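 active means earlier screen potentiator hit that boosts the TRPC4 ion channel at some dose, with a dose response; inactive means no potentiation, no dose response, or not a prior hit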;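 further: calcium entry triggered by an EC20 dose of DAMGO at the co-expressed mu-opioid receptor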)
[9] = target: Short transient receptor potential channel 6 (Mus musculus) (UniProt Q61143); test: inhibition of mouse TRPC6 channel, confirmation, selectivity assay for TRPC4 inhibitor project, cell-based, HEK293, membrane potential dye, duplicate (AID 434948;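 active means active in primary screen and both duplicates, each dropping signal beyond three positive-control SD with fluorescence still positive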); details: HEK293 TRPC6, membrane potential dye fluorescence, at 10 µM, stimulated with maximal-effect acetylcholine; active compounds read high
[10] = target: Short transient receptor potential channel 6 (Mus musculus) (UniProt Q61143); test: activation of mouse TRPC6 channel, confirmation, selectivity assay for TRPC4 activator project, cell-based, HEK293, membrane potential dye, duplicate (AID 434950;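 active means membrane potential signal rise above negative control mean plus 3 SD in both duplicates, also active in the earlier TRPC4 screen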); details: HEK293 TRPC6, membrane potential fluorescence, at 10 µM; active compounds read high
[11] = target: Short transient receptor potential channel 6 (Mus musculus) (UniProt Q61143); test: TRPC6 potentiation by TRPC4 potentiator hits, confirmation, selectivity assay for TRPC4 potentiator project, HEK293 cells, membrane potential dye, duplicate (AID 434952;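 active means compound raising the membrane signal above positive-control mean plus 3 SD in both repeats, and a primary screen hit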); details: HEK293 TRPC6, membrane potential dye fluorescence, at 10 µM, maximal acetylcholine added after compound; active compounds read high
[12] = target: Short transient receptor potential channel 4 (Mus musculus) (UniProt Q9QUQ5); test: calcium flux activators in TRPC4/5HT1a cells, counter-screen for TRPC4 activator project, cell-based, second counter screen, HEK293 TRPC4/5HT1a, Fluo-4 (AID 434977;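 active means calcium signal rise above buffer-control mean plus 5 SD in both duplicates, and also a hit in the primary screen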); details: Fluo-4 calcium flux, at 10 µM; active compounds read high
[13] = calcium flux inhibitors in TRPC4/5HT1a cells, confirmation, counter-screen for TRPC4 inhibitor project, cell-based, second counter screen, HEK293 TRPC4/5HT1a, Fluo-4 (AID 434978;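 active means primary screen active whose calcium signal fell more than 3 SD beyond the full-serotonin control mean in both duplicate plates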;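 on outcome: serotonin given first at submaximal then at maximal dose after compound preincubation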); details: Fluo-4 calcium flux, at 10 µM, serotonin added to trigger calcium flux; active compounds read high
[14] = system: TRPC4 (mouse), co-expressed with 5HT1a in HEK293; test: calcium flux potentiators in TRPC4/5HT1a cells, confirmation, counter-screen for TRPC4 potentiator project, cell-based, second counter screen, HEK293 TRPC4/5HT1a, Fluo-4 (AID 434979;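 active means signal rise over 3 SD above mean of control wells given weak agonist, in both repeats and first screen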); details: Fluo-4 calcium flux, at 10 µM, serotonin added at its EC20 dose; active compounds read high
[15] = calcium flux activation in mu-opioid HEK293 cells, confirmation, counter-screen for TRPC4 activator project, cell-based, HEK293 mu-opioid receptor line (AID 449723;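 active means hit in primary screen, with calcium signal over 5 SD above buffer well mean in both duplicates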;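 further: counter screen cells carry the mu-opioid receptor alone and lack TRPC4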); details: Fluo-4 calcium fluorescence, at 10 µM; active compounds read high
[16] = calcium flux enhancement in mu-opioid HEK293 cells, confirmation, counter-screen for TRPC4 allosteric potentiator project, cell-based, HEK293 mu-opioid receptor line (AID 449724;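 active means calcium signal rise more than 3 SD above the low-dose agonist control mean, in both duplicate plates and the primary screen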); details: Fluo-4 calcium flux, at 10 µM, compound added before EC20 DAMGO stimulus; active compounds read high

Short transient receptor potential channel 4 (Mus musculus), sequence (Q9QUQ5 whole entry, looked up): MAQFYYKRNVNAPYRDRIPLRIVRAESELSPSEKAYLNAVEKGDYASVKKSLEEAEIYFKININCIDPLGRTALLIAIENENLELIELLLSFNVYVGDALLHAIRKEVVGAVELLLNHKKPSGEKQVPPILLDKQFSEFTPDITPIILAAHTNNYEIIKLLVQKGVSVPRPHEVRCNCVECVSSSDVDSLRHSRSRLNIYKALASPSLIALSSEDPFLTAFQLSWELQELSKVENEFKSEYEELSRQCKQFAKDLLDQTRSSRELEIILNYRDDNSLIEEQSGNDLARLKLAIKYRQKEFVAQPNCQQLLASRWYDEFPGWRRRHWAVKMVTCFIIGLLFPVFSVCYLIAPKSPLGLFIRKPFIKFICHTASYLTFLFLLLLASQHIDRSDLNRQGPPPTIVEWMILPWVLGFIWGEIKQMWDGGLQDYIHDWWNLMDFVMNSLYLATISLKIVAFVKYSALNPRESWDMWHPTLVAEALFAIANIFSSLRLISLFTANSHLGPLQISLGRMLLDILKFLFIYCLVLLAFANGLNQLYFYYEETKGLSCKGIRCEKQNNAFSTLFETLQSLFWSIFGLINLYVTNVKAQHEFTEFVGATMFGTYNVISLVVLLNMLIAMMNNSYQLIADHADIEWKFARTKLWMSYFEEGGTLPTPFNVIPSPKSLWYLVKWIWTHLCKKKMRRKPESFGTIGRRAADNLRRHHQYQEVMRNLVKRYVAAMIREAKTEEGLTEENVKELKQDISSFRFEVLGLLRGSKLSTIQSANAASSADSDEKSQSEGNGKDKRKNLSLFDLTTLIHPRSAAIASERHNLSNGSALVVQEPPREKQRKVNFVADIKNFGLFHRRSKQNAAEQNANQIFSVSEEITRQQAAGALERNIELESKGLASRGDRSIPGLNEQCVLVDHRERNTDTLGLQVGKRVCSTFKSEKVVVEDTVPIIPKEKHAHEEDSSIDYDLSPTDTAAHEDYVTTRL
Short transient receptor potential channel 6 (Mus musculus), sequence (Q61143 whole entry, looked up): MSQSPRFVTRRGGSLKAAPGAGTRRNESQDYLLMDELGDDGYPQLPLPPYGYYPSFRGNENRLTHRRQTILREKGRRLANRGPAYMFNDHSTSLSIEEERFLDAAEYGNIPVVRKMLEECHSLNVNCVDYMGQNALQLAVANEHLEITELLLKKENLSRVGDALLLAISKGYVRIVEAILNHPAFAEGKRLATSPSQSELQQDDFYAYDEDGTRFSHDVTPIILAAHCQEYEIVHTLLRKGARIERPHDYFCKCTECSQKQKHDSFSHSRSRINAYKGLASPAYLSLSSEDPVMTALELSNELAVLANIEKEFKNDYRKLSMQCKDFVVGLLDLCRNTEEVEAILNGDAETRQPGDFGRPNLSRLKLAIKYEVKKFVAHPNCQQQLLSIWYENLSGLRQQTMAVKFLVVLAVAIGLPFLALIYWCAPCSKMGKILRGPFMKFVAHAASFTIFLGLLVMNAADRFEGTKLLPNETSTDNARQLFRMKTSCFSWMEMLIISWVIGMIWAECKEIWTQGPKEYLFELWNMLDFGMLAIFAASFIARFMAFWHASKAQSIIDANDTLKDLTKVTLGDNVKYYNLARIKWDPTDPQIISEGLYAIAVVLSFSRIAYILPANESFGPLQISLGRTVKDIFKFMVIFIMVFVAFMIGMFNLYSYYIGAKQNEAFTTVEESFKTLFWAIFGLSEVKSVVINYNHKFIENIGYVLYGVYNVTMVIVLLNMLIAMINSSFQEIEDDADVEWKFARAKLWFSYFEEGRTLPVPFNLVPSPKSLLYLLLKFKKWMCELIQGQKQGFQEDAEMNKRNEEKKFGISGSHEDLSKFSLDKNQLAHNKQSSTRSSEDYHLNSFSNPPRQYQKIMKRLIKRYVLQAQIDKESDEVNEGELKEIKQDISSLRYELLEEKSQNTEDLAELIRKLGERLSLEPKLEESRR

Structure (SMILES)	outcome [1]	outcome [2]	outcome [3]	outcome [4]	outcome [5]	outcome [6]	outcome [7]	outcome [8]	outcome [9]	outcome [10]	outcome [11]	outcome [12]	outcome [13]	outcome [14]	outcome [15]	outcome [16]	inhibition [5]	inhibition [6]	inhibition [13]	inhibition [9]
Cc1cccc2cc(CN(CCCN(C)C)C(=S)NCCc3ccccc3)c(=O)[nH]c12	inactive	inactive	inactive	inactive	inactive	inactive	inactive	inactive	inactive	inactive	inactive	inactive	inactive	inactive	inactive	inactive	–	–	–	–
COc1ccccc1N1CCN(CCCNC(=O)Nc2ccccc2)CC1	inactive	inactive	inactive	inactive	–	–	inactive	inactive	inactive	inactive	inactive	inactive	–	inactive	inactive	inactive	95% (active)	61% (active)	22.6% (active)	–
Cc1c(N)c(C(C)(C)C)cc(C(C)(C)C)c1[N+](=O)[O-]	inactive	inactive	inactive	inactive	–	inactive	inactive	inactive	inactive	inactive	inactive	inactive	–	inactive	inactive	inactive	92% (active)	–	29.4% (active)	–
CCOC(=O)C1(Cc2ccccc2C)CCCN(Cc2ccc(NC(C)=O)cc2)C1 (stereo unspecified)	inactive	inactive	inactive	inactive	–	inactive	inactive	inactive	inactive	inactive	inactive	inactive	inactive	inactive	inactive	inactive	83% (active)	–	–	–
Cc1cccc(C(=O)Nc2sc(-c3ccccc3)cc2C(=O)O)c1	inactive	inactive	inactive	inactive	–	inactive	inactive	inactive	inactive	inactive	inactive	inactive	–	inactive	inactive	inactive	98% (active)	–	19.4% (active)	–
COc1ccc(C)cc1N(C(=O)c1snc(C(N)=O)c1N)C(C(=O)NC1CCCCC1)c1ccc(C)o1 (stereo unspecified)	inactive	inactive	inactive	inactive	–	–	inactive	inactive	inactive	inactive	inactive	inactive	–	inactive	inactive	inactive	92% (active)	72% (active)	19.6% (active)	–
COc1cc(CNC2CCCC2)c(Br)cc1OCc1ccccc1	inactive	inactive	inactive	inactive	–	inactive	inactive	inactive	inactive	inactive	inactive	inactive	–	inactive	inactive	inactive	87% (active)	–	34.4% (active)	–
CCCOc1ccc(Br)cc1/C=N/O	inactive	inactive	inactive	inactive	inactive	–	inactive	inactive	inactive	inactive	inactive	inactive	inactive	inactive	inactive	inactive	–	54% (active)	–	–
Cc1[nH]c2ccc(C(=O)OC(C)C(=O)N(C)c3ccccc3)cc2c1C (stereo unspecified)	inactive	inactive	inactive	inactive	inactive	inactive	inactive	inactive	inactive	inactive	inactive	inactive	inactive	inactive	inactive	inactive	–	–	–	–
NC(=O)c1nsc(C(=O)N(Cc2ccco2)C(C(=O)NCC2CCCO2)c2ccc(F)cc2)c1N (stereo unspecified)	inactive	inactive	inactive	inactive	–	inactive	inactive	inactive	inactive	inactive	inactive	inactive	inactive	inactive	inactive	inactive	76% (active)	–	–	–
Cc1ccccc1C(=O)NC1CC2CCC(C1)N2Cc1ccccc1 (stereo unspecified)	inactive	inactive	inactive	inactive	–	–	inactive	inactive	inactive	inactive	inactive	inactive	–	inactive	inactive	inactive	68% (active)	47% (active)	43.3% (active)	–
CCOC(=O)c1c(-c2cccc(C)c2)csc1NC(=O)C1CC=CCC1C(=O)O (stereo unspecified)	inactive	inactive	inactive	inactive	–	inactive	inactive	inactive	inactive	inactive	inactive	inactive	–	inactive	inactive	inactive	89% (active)	–	46.1% (active)	–
Clc1cccc(COn2c(-c3ccc(Cl)cc3Cl)nc3ncccc32)c1	inactive	inactive	inactive	inactive	–	–	inactive	inactive	inactive	inactive	inactive	inactive	–	inactive	inactive	inactive	83% (active)	45% (active)	41.3% (active)	–
Cc1ccc(Oc2ccccc2/C=N/O)cc1	inactive	inactive	inactive	inactive	–	inactive	inactive	inactive	inactive	inactive	inactive	inactive	–	inactive	inactive	inactive	89% (active)	–	10.1% (active)	–
Cn1cc(-c2nc3ccccc3[nH]2)c2ccccc21	inactive	inactive	inactive	inactive	–	–	inactive	inactive	–	inactive	inactive	inactive	–	inactive	inactive	inactive	99% (active)	49% (active)	41.1% (active)	5.5% (active)
O=C(CN1CCCCC1)N1c2ccccc2Oc2ccccc21	inactive	inactive	inactive	inactive	–	inactive	inactive	inactive	inactive	inactive	inactive	inactive	–	inactive	inactive	inactive	95% (active)	–	9.39% (active)	–
